Sampled rows, rich in hits. Any-hit rate of the full collection: about 5.3%.
Tau fluor counter: Counterscreen qHTS for Inhibitors of Tau Fibril Formation, Fluorescence Polarization; tau K18 P301L Alexa594 fluorescence, heparin fibrillization; hit rate 0.93% among 280,000; Potency, µM (doses to about 57.7 µM), for inactives: at the top dose activity change, negative = decrease; AID 1463, 2008; note: potency is the fitted concentration of half-maximal effect; nearly all actives have a fitted effect of over 55% in size
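Human K18 P301L tau (15 uM unlabeled plus 0.24 uM Alexa 594-labeled, final) in 100 mM sodium acetate pH 7 was mixed with compound and 20 uM heparin and incubated 6 hr at 37 C.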
Tau ThT inhib: qHTS for Inhibitors of Tau Fibril Formation, Thioflavin T Binding | Microtubule-associated protein tau (Homo sapiens), P10636 | hit rate 2.1% among 270,000 | Potency, µM (doses to about 57.4 µM), without a hit: top-dose activity, negative = inhibition, most hits filed as inhibitors | recombinant tau K18 P301L, heparin-induced fibrillization, ThT fluorescence; note: potency is the fitted concentration of half-maximal effect; nearly all actives have a fitted effect of over 55% in size
Target sequence (P10636 561-689 P618L limits assumed): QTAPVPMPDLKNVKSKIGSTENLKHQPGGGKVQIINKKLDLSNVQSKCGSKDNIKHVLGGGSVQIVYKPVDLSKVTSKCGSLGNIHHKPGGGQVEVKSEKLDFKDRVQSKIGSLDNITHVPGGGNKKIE
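Using a mix of unlabeled (15 uM) and Alexa 594-labeled (0.24 uM) tau K18 P301L, heparin-triggered fibrillization over 6 hr at 37 C was scored by ThT fluorescence.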
Sfp PPTase inh: qHTS Assay for Inhibitors of Bacillus subtilis Sfp phosphopantetheinyl transferase (PPTase) | Potency, µM, inactives show largest response in the series, negative = inhibition, most hits filed as inhibitors | 4'-phosphopantetheinyl transferase ffp (Bacillus subtilis), Q9F4F7 | Biochemical Sfp PPTase activity, qHTS | hit rate 3.5% among 310,000;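 note: the enzyme is Sfp with the accession as filed and its product quenches rhodamine fluorescence; potency is the fitted concentration of half-maximal effect; 0% = enzyme reaction without inhibitor and -100% = no enzyme wells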
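Fluorescence-quenching assay with 15 nM Sfp, 5 uM rhodamine-CoA and 12.5 uM BHQ-2-labelled ybbR peptide in pH 7.6 Hepes/MgCl2 buffer. Enzyme was pre-incubated with compound for 15 min at room temperature. Rate was taken from the 30-min fluorescence change (525/598 nm).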
KDM4E inh: qHTS Assay for Inhibitors of Human Jumonji Domain Containing 2E (JMJD2E). Lysine-specific demethylase 4E (Homo sapiens), B2RXH2. JMJD2E catalytic domain, FDH-coupled NADH fluorescence (FDH is formaldehyde dehydrogenase). Potency, µM (highest dose often 57.1 µM), without a hit: top-dose activity change, negative = inhibition, actives largely listed as inhibitors. hit rate 1.6% among 230,000. AID 2147, 2009; active = well fitted inhibition curve with a large enough effect, not every such curve was filed as active; inconclusive = small, poorly fitted or top-dose-only effect, or another doubt; inactive = no such curve, though single readings can be large or run the other way;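 note: potency is the fitted concentration of half-maximal effect; 0% = wells with enzyme and -100% = buffer wells without enzyme; nearly all actives have a fitted effect of over 50% in size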
Target sequence (B2RXH2 1-337 limits assumed): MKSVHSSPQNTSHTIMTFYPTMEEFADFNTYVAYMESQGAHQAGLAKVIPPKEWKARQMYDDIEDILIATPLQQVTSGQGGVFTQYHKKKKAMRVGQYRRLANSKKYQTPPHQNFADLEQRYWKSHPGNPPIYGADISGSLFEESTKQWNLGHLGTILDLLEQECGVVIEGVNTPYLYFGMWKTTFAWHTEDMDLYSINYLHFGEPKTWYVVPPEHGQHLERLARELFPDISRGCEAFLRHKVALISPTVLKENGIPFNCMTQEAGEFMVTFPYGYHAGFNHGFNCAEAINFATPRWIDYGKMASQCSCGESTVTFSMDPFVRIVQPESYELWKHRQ
Tau FP inhib: qHTS for Inhibitors of Tau Fibril Formation, Fluorescence Polarization. hit rate 0.39% among 280,000. Microtubule-associated protein tau (Homo sapiens), P10636. Potency, µM (highest dose often 57.7 µM), for inactives: at the highest dose activity, negative = inhibition, usual class: inhibitors. K18 P301L tau heparin fibrillization, Alexa594 FP, 6 h; note: potency is the fitted concentration of half-maximal effect; nearly all actives have a fitted effect of over 55% in size
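K18 P301L tau (15 uM unlabeled/0.24 uM Alexa 594-labeled, final) + compound + heparin 20 uM final; 100 mM NaOAc pH 7; 6 hr 37 C; ThT 30 uM final added, 1 hr RT; FP ex 555/em 632 nm.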
Coupling enz: qHTS Assay for Inhibitors of Fructose-1,6-bisphosphate Aldolase from Giardia Lamblia: Coupling assay counterscreen; coupling enzyme system counterscreen, AmpLite Red fluorescence; activity change, negative = inhibition, % at 58.2 µM, hits read low; hit rate 0.67% among 290,000; AID 2472, 2010; in the data active = activity change below about -30%
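First, compound is pin-transferred into glyceraldehyde-3-phosphate coupling-enzyme reagent at 57.5 uM final and held 10 min at RT. Next, substrate, coupling system and AmpLite Red are added. After 20 min RT, fluorescence (525/598 nm) is read.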
Active calls of the source: *; ? = inconclusive; nt = no result given; [ ] = remark or other dose. Unless noted, calls come from the whole dose curve; as a rule, active = well fitted curve in the direction sought with a large enough effect; inconclusive = small, poorly fitted or top-dose-only effect, or another doubt; inactive = no such curve, though single readings can be large; an effect the other way counts as inactive or inconclusive. Unless noted, % is set by controls: 0 for no effect and ±100 for the full control effect.

SMILES	Tau fluor counter	Tau ThT inhib	Sfp PPTase inh	KDM4E inh	Tau FP inhib	Coupling enz
COc1ccc(C2=C/C(=C\c3ccc(OC(C)=O)cc3)C(=O)O2)cc1	-21%	?	-5%	-3%	14%	6
CCCn1c(N/N=C\C=C\c2ccccc2)nc2c1c(=O)[nH]c(=O)n2C	-13%	?	-24%	?	19%	0
Cc1cccc(N2CCN(C(=O)Cn3nc(C)n4cccc4c3=O)CC2C)c1 (centres undefined)	-24%	?	7%	nt	?	0
Cc1ccc(S(=O)(=O)N[C@H]2COC(=O)[C@@H](Cc3ccccc3)NC(=O)[C@@H](C)COC(=O)C/C=C\[C@@H]2C)cc1	-4%[11.6 µM]	1%[11.5 µM]	19%	nt	-3%[11.6 µM]	1
O=C(CSc1nnc(SCc2cccc3ccccc23)s1)N/N=C/c1c[nH]c2ccccc12	3.5µM*[quencher]	-15%	4%	-5%	14%	-6
Cc1ccccc1OCC(=O)NN1CCN(C)CC1	1%	-1%	2%	-2%	-2%	2
O=C1Nc2ccccc2S/C1=C/NCc1ccccc1Cl	?	?	56µM*	0%	-6%	2
C=CCNC(=O)/C(=C/c1ccco1)NC(=O)c1ccc(Br)o1	-5%	?	10µM*	-22%	2%	-20
O=C(NCc1ccco1)/C(=C/c1ccco1)NC(=O)c1ccc(Br)o1	-10%	?	?	3%	-5%	-6
CCC(=O)Nc1cccc(-c2nnc(SCC(=O)c3ccccc3)n2C)c1	-3%	?	79µM*	3%	6%	2
COc1cccc(Nc2ncc3nc(-c4ccccc4)c(=O)n(Cc4cccs4)c3n2)c1	nt	nt	23%	nt	nt	4
Cc1ccccc1NC(=O)Nc1cccs1	-29%	?	22µM*	-1%	5%	0
Cc1nc(NC(=S)NC(=O)c2cccs2)sc1C(=O)N(C)C	-4%	-23%	50µM*	-8%	-5%	1
N#C/C(=C/c1ccc(-c2cc(C(=O)O)cc(C(=O)O)c2)o1)c1nc2ccccc2s1	-18%	?	56µM*	?	2%	10
CCn1c(SC(C)C)nnc1-c1cc(-c2ccccc2)sc1N	?	13µM*	-17%	?	-11%	2
Cc1ccc(C)c(CSc2nc3ccncc3n2CC(=O)Nc2ccc(C)c(C)c2)c1	?	-9%	-7%	-12%	-15%	1
Cc1ccc(CN(Cc2ccco2)C(=S)NCC(=O)NC2CC2)cc1	-7%	-2%	50µM*	1%	-7%	0
Cc1ccc(C(=O)c2oc3ccccc3c2NC(=O)C(C)Oc2ccccc2Cl)cc1 (centres undefined)	-29%	-11%	nt	nt	?	nt
CCC1CCCCN1C(=O)c1nn(-c2ccc(C)cc2)c(=O)c2c1c1ccccc1n2C (centres undefined)	-7%	-1%	nt	nt	-7%	nt
COc1cccc(CNCCSc2nnnn2C)c1OCc1ccc(Cl)cc1	-17%	-11%	nt	nt	-4%	nt
C/C(=N\Nc1ccc(S(N)(=O)=O)cc1[N+](=O)[O-])c1ccco1	?	5µM*	-27%	-17%	-4%	1
CC(C)[C@H](N)C(=O)N[C@@H](CCC(N)=O)C(=O)NCC(=O)N[C@@H](CCC(=O)O)C(=O)N[C@@H](CCC(=O)O)C(=O)N[C@@H](CO)C(=O)N[C@@H](CC(N)=O)C(=O)N[C@@H](CC(=O)O)C(=O)N[C@@H](CCCCN)C(=O)O	nt	nt	-1%	nt	nt	0
CC1CN(C(=S)NC(=O)c2ccc([N+](=O)[O-])cc2)CC(C)O1 (centres undefined)	-1%	-1%	4%	-2%	2%	0
O=C(O)c1ccc(N/N=C/c2cc3c(cc2[N+](=O)[O-])OCO3)cc1	-29%	14µM*	1%	?	3%	7
CSc1ccc(C(=O)C2CCCN(C(=O)c3ccc4c(c3)no[n+]4[O-])C2)cc1 (centres undefined)	?	28µM*	3%	2%	?	-1
SMILES	Tau fluor counter	Tau ThT inhib	Sfp PPTase inh	KDM4E inh	Tau FP inhib	Coupling enz
Cc1ccccc1NC(=S)NN1CCN(C)CC1	-3%	-3%	0%	-6%	-9%	0
O=C(c1ccco1)[C@@H]1[C@@H]2C(=O)N(c3ccc(F)cc3)C(=O)[C@@H]2[C@H]2C=Cc3ccccc3N21	-25%	14µM*	50µM*	-17%	?	-8
COc1cc(O)cc(O)c1C(=O)/C=C/c1ccccc1	-19%	?	-17%	-5%	-6%	2
COc1ccc(NC(=O)Cn2c(=O)n(Cc3ccco3)c(=O)c3cc(OC)c(OC)cc32)cc1	-13%	0%	nt	nt	?	nt
Cc1ccc2c(=O)c3cccc(CC(=O)O)c3oc2c1C	nt	nt	-8%	nt	nt	13
O=C(CN1CCN(c2ccc(O)cc2)CC1)Nc1cc([N+](=O)[O-])ccc1Cl	?	?	?	14µM*	9%	-1
CC1C(=O)N(C)C(=O)c2nc[nH]c21 (centres undefined)	6%	7%	nt	10%	10%	nt
CC(=O)C1=C(c2cccc([N+](=O)[O-])c2)N(C(C)=O)n2c(C)nnc2S1	-29%	3.5µM*	-11%	0%	?	2
Cc1c(Cl)cccc1NC(=O)CCS(=O)(=O)c1cccc2nsnc12	-7%	-8%	nt	nt	-1%	nt
CC1(C)C(c2cccs2)=[N+]([O-])C2(CCCCC/C2=N\NC(N)=S)N1O (centres undefined)	5%	3%	89µM*	-1%	-1%	-11
C=CCNC(=S)N1CCN(c2ccc([N+](=O)[O-])cc2)CC1	-10%	13µM*	19%	4%	1%	0
CCc1cc(/C(Cc2ccc3ccccc3n2)=N\O)c(O)cc1O	22µM*[quencher]	-14%	13%	-25%	-9%	-4
CSc1ncc(C(=O)O)n1-c1ccc(F)cc1	3%	-4%	11%	5%	0%	1
OC[C@H]1OC(O)[C@H](O)[C@@H](O)[C@@H]1O (some centres undefined)	nt	nt	13%	nt	nt	-1
N#C/C(=C\c1ccc(N2CCOCC2)o1)C(=O)NC1CCCCC1	-20%	?	45µM*	-9%	2%	-5
COc1ccccc1Nc1c2c(nc3ccc(NC(=O)c4cccc(OC)c4OC)cc13)CCCC2	?	?	nt	nt	4%	nt
CCN(C(=O)C(C)N1C(=O)/C(=C/c2ccco2)SC1=S)C1CCS(=O)(=O)C1 (centres undefined)	nt	nt	16µM*	nt	nt	-22
CCCCC[n+]1ccn(-c2nc3ccccc3nc2[N-]S(=O)(=O)c2ccccc2)c1	-5%	-2%	35µM*	?	-3%	-22
O=C(/C=C/c1ccc(Cl)c([N+](=O)[O-])c1)Nc1ccc(NC(=O)c2ccco2)cc1	?	?	9%	5%	-13%	5
